# Assay results: PubChem BioAssay AID1159580 (chemical genetic matrix, 2015)
# “And” between values parts separate entries of the source, which are not always exact repeats. Equal entries are not always repeated. The campaign covered roughly 5,500 compounds. About 2,000 (36%) were called active. About 18% were inconclusive and are not listed. The list shows a part of the results. Values without a mark were called inactive. Cut-off read from the data, not from the text of the source: active = normalized growth mostly below about 0.91 (no sharp cut-off); inconclusive = no clear call, values can overlap the other calls; inactive = mostly above about 0.92.
# Test: chemical genetic growth profiling, strain panel (AID 1159580);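 note: tested at 20 µM; growth read once vehicle control cultures reached saturation at 30 °C; 1 = growth at the plate median or of vehicle wells; lower values mean less growth of the strain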
# Settings: S. cerevisiae deletion strains, growth OD
compound,measurement,setting,value
COc1ccc2cc3[n+](cc2c1OC)CCc1cc2c(cc1-3)OCO2,normalized growth,"locus YAL013W, strain DEP1, hits give low values",0.509 (active)
same,normalized growth,"locus YAL021C, strain ccr4, hits give low values",0.997
same,normalized growth,"locus YAL026C, strain drs2, hits give low values",0.99
same,normalized growth,"locus YAL030W, strain snc1, hits give low values",0.996
same,normalized growth,"locus YBL061C, strain skt5, hits give low values",0.986
same,normalized growth,"locus YBR009C, strain hhf1, hits give low values",1
same,normalized growth,"locus YBR021W, strain FUR4, hits give low values",0.847
same,normalized growth,"locus YBR023C, strain chs3, hits give low values",0.982
same,normalized growth,"locus YBR171W, strain sec66, hits give low values",0.983
same,normalized growth,"locus YBR229C, strain ROT2, hits give low values",0.762 (active)
same,normalized growth,"locus YBR231C, strain swc5, hits give low values",0.985
same,normalized growth,"locus YBR279W, strain paf1, hits give low values",0.987
same,normalized growth,"locus YCL011C, strain gbp2, hits give low values",0.998
same,normalized growth,"locus YCL016C, strain dcc1, hits give low values",0.982
same,normalized growth,"locus YCL029C, strain bik1, hits give low values",0.379 (active)
same,normalized growth,"locus YCL061C, strain MRC1, hits give low values",1.01
same,normalized growth,"locus YCL069W, strain vba3, hits give low values",0.999
same,normalized growth,"locus YCR088W, strain abp1, hits give low values",0.98
same,normalized growth,"locus YDL005C, strain med2, hits give low values",0.984
same,normalized growth,"locus YDL035C, strain GPR1, hits give low values",0.278 (active)
same,normalized growth,"locus YDL040C, strain nat1, hits give low values",0.986
same,normalized growth,"locus YDL074C, strain BRE1, hits give low values",0.352 (active)
same,normalized growth,"locus YDL101C, strain DUN1, hits give low values",0.569 (active)
same,normalized growth,"locus YDL134C, strain PPH21, hits give low values",0.398 (active)
same,normalized growth,"locus YDL185W, strain tfp1, hits give low values",1
same,normalized growth,"locus YDL192W, strain arf1, hits give low values",0.436 (active)
same,normalized growth,"locus YDR001C, strain nth1, hits give low values",0.981
same,normalized growth,"locus YDR069C, strain doa4, hits give low values",1
same,normalized growth,"locus YDR101C, strain arx1, hits give low values",0.278 (active)
same,normalized growth,"locus YDR137W, strain rgp1, hits give low values",0.979
same,normalized growth,"locus YDR150W, strain NUM1, hits give low values",0.681 (active)
same,normalized growth,"locus YDR159W, strain sac3, hits give low values",1.02
same,normalized growth,"locus YDR162C, strain NBP2, hits give low values",0.533 (active)
same,normalized growth,"locus YDR195W, strain ref2",0.977
same,normalized growth,"locus YDR297W, strain sur2, hits give low values",0.99
same,normalized growth,"locus YDR318W, strain mcm21, hits give low values",0.461 (active)
same,normalized growth,"locus YDR334W, strain swr1, hits give low values",0.973
same,normalized growth,"locus YDR335W, strain msn5, hits give low values",0.967
same,normalized growth,"locus YDR388W, hits give low values",0.365 (active)
same,normalized growth,"locus YDR392W, strain spt3, hits give low values",0.984
same,normalized growth,"locus YDR502C, strain sam2, hits give low values",0.345 (active)
same,normalized growth,"locus YEL003W, strain gim4, hits give low values",0.99
same,normalized growth,"locus YEL037C, strain rad23, hits give low values",0.981
same,normalized growth,"locus YEL061C, strain CIN8 (second series), hits give low values",0.993
same,normalized growth,"locus YEL061C, strain CIN8, hits give low values",0.567 (active)
same,normalized growth,"locus YER015W, strain faa2, hits give low values",0.991
same,normalized growth,"locus YER016W, strain bim1, hits give low values",0.981
same,normalized growth,"locus YER110C, hits give low values",0.452 (active)
same,normalized growth,"locus YER111C, strain swi4, hits give low values",1
same,normalized growth,"locus YER155C, strain BEM2 (second series), hits give low values",0.968
same,normalized growth,"locus YER155C, strain BEM2, hits give low values",0.957
same,normalized growth,"locus YER167W, strain BCK2, hits give low values",0.467 (active)
same,normalized growth,"locus YFR010W, strain ubp6, hits give low values",0.992
same,normalized growth,"locus YGL078C, strain dbp3, hits give low values",0.854 (active)
same,normalized growth,"locus YGL086W, strain mad1, hits give low values",0.394 (active)
same,normalized growth,"locus YGL167C, strain pmr1, hits give low values",0.983
same,normalized growth,"locus YGL173C, strain kem1, hits give low values",0.989
same,normalized growth,"locus YGL227W, strain vid30, hits give low values",0.989
same,normalized growth,"locus YGL240W, strain doc1, hits give low values",0.996
same,normalized growth,"locus YGL248W, strain PDE1, hits give low values",0.3 (active)
same,normalized growth,"locus YGL253W, strain hxk2, hits give low values",0.988
same,normalized growth,"locus YGR078C, strain PAC10, hits give low values",0.481 (active)
same,normalized growth,"locus YGR135W, strain pre9, hits give low values",0.318 (active)
same,normalized growth,"locus YGR229C, strain SMI1, hits give low values",0.454 (active)
same,normalized growth,"locus YGR252W, strain gcn5, hits give low values",0.604 (active)
same,normalized growth,"locus YHR013C, strain ard1, hits give low values",0.943
same,normalized growth,"locus YHR027C, strain rpn1, hits give low values",0.998
same,normalized growth,"locus YHR030C, strain SLT2, hits give low values",0.664 (active) and 0.844 (active)
same,normalized growth,"locus YHR079C, strain IRE1 (second series), hits give low values",0.439 (active)
same,normalized growth,"locus YHR079C, strain IRE1, hits give low values",0.783 (active)
same,normalized growth,"locus YHR094C, strain hxt1, hits give low values",0.689 (active)
same,normalized growth,"locus YHR129C, strain ARP1, hits give low values",0.699 (active)
same,normalized growth,"locus YHR142W, strain chs7, hits give low values",0.995
same,normalized growth,"locus YHR200W, strain rpn10, hits give low values",0.518 (active)
same,normalized growth,"locus YIL066C, strain RNR3, hits give low values",0.373 (active)
same,normalized growth,"locus YIL073C, strain SPO22, hits give low values",0.209 (active)
same,normalized growth,"locus YIL125W, strain kgd1, hits give low values",0.966
same,normalized growth,"locus YIR030C, strain dcg1, hits give low values",0.521 (active)
same,normalized growth,"locus YJL092W, strain hpr5, hits give low values",0.982
same,normalized growth,"locus YJL095W, strain BCK1 (second series), hits give low values",1.01
same,normalized growth,"locus YJL095W, strain BCK1, hits give low values",0.417 (active) and 0.79 (active)
same,normalized growth,"locus YJL115W, strain asf1, hits give low values",0.986
same,normalized growth,"locus YJL129C, strain trk1, hits give low values",0.993
same,normalized growth,"locus YJL134W, strain LCB3, hits give low values",0.874 (active)
same,normalized growth,"locus YJL154C, strain vps35, hits give low values",0.974
same,normalized growth,"locus YJL164C, strain tpk1, hits give low values",0.99
same,normalized growth,"locus YJL166W, strain qcr8, hits give low values",1.01
same,normalized growth,"locus YJL168C, strain set2, hits give low values",0.826 (active)
same,normalized growth,"locus YJL187C, strain SWE1 (second series), hits give low values",0.291 (active)
same,normalized growth,"locus YJL187C, strain SWE1, hits give low values",0.989
same,normalized growth,"locus YJR043C, strain POL32, hits give low values",0.482 (active)
same,normalized growth,"locus YJR066W, strain TOR1, hits give low values",0.765 (active)
